# In PubChem BioAssay (Tox21):
# Values joined by “and” are separate entries in the source; they are usually repeats but may differ in a detail not shown here. Equal entries are not always repeated. Inconclusive results are not listed. Active and inactive are the calls of the source. Calls follow the shape of the dose curve; as a rule, active = well fitted cell-killing curve with a large enough effect in the repeat runs; inconclusive = weak or mixed curves; inactive = flat fitted curve, though single readings scatter.
# Assay: qHTS RealTime-Glo MT Cell Viability Assay in HepG2 cells - 16 hour (AID 1224885); also: nearly all actives have a fitted effect of over 50% in size
# Settings: RealTime-Glo luminescence; series mostly up to 76.8 µM; activity change, negative = cytotoxic: at the top concentration
# Text: U.S. Tox21 Program National Center for Advancing Translational Sciences [NCATS] NIH Chemical Genomics Center [NCGC] U.S. Environmental Protection Agency [EPA] National Institutes of Environmental Health Sciences [NIEHS] National Toxicology Program [NTP] U.S. Food and Drug Administration [FDA] Tox21 Assay Overview: Measure of cell viability is critical in the cell-base assay. Analysis of cell viability is necessary for the characterization of cell responses to cytotoxic drugs and environmental stress. A RealTime-Glo MT Cell Viability Assay to monitor cell viability in real time of continues cell culture during 40 hours of compound treatment was used to screen Tox21 10K library compounds in HepG2 cells. The RealTime-Glo MT Cell Viability Assay is a nonlytic, homogeneous, bioluminescent method to measure cell viability in real time using a simple, plate-based method. The assay involves adding NanoLuc luciferase and a cell-permeant prosubstrate to cells in culture. Viable cells reduce the proprietary prosubstrate to generate a substrate for NanoLuc luciferase. This substrate diffuses from cells into the surrounding culture medium, where it is rapidly used by the NanoLuc Enzyme to produce a luminescent signal. The signal correlates with the number of viable cells, making the assay well suited for cytotoxicity studies.
# Tox21 Assay Protocol Summary: The mixture of HepG2 cell suspension and reagents were dispensed at 600cells/6 ul/well in 1536-well tissue culture treated black solid bottom plates using a Multidrop dispenser. After the assay plates were incubated at a 37 C/5% CO2 incubator for 5 hours, 23 nL of compounds dissolved in DMSO, positive and negative controls was transferred to the assay plate by a pintool work station. The plates were incubated at 37 C for 40 hours. The luminescence intensity were measured at 0h, 8h, 16h, 24h, 32h and 40h time points using ViewLux plate reader during compound treatment.
# % is scaled to controls: 0 for no effect and ±100 for the full control effect; potency is read from the fitted curve at half-maximal effect.
SMILES,"activity change, negative = cytotoxic",Potency
CN(C)CCN1CCN(c2cccc(Cl)c2)C1=O,0.0127% [at 35.3 µM] (inactive),–
Fc1ccc(C(c2ccc(F)cc2)N2CCNCC2)cc1,-11.4% [at 35.3 µM] (inactive),–
[Cl][Pt-2]([Cl])([Cl])[Cl],0.247% (inactive),–
Cc1nc(-c2ccc(Cl)cc2)oc1COC(C)(C)C(=O)O,0.407% [at 35.3 µM] (inactive),–
C[C@H]1NCc2cc(-c3ccc4c(=O)c(C(=O)O)cn(C5CC5)c4c3OC(F)F)ccc21,-14.5% [at 15.8 µM] (inactive),–
CCCCNS(=O)(=O)c1ccc(C)cc1,-3.68% (inactive),–
CC(CCc1ccccc1)NCC(O)c1ccc(O)c(C(N)=O)c1 (stereo not given),-0.63% (inactive),–
Cc1c(C)c([N+](=O)[O-])c(C(C)(C)C)c([N+](=O)[O-])c1C,-11.4% (inactive),–
CCc1cccc(CC)c1NC(=O)CN(CC(=O)O)CC(=O)O,0.174% [at 35.3 µM] (inactive),–
O=S(=O)(O)c1ccccc1/C=C/c1ccc(-c2ccc(/C=C/c3ccccc3S(=O)(=O)O)cc2)cc1,-0.322% (inactive),–
C=CC(C)(CCC=C(C)C)OC=O (stereo not given),-0.221% (inactive),–
CCN1C(=O)c2ccccc2C1Nc1ccc(OCCN2CCCCC2)cc1 (stereo not given),-9.99% [at 35.3 µM] (inactive),–
C=CC(=O)Nc1cc2c(Nc3ccc(F)c(Cl)c3)ncnc2cc1OCCCN1CCOCC1,–,8.49 µM (active)
CCO[Si](OCC)(OCC)OCC,-0.221% (inactive),–
CC(=O)Oc1cc2c(s1)CCN(C(C(=O)C1CC1)c1ccccc1F)C2 (stereo not given),0.127% [at 35.3 µM] (inactive),–
Oc1c(I)cc(Cl)c2cccnc12,-4% [at 35.3 µM] (inactive),–
OC1CCCc2ccccc21 (stereo not given),0.163% (inactive),–
COc1cc2nc(N3CCN(C(=O)c4ccco4)CC3)nc(N)c2cc1OC,-15.2% [at 15.8 µM] (inactive),–
CN1CCCCC1CCN1c2ccccc2Sc2ccc(S(C)=O)cc21 (stereo not given),0.532% [at 35.3 µM] (inactive),–
CC[C@H](C)COC(=O)/C=C/c1ccc(N=Cc2ccc(OC)cc2)cc1,-6.33% (inactive),–

SMILES,"activity change, negative = cytotoxic",Potency
C#C[C@]1(OC(C)=O)CC[C@H]2[C@@H]3CCC4=C/C(=N/O)CC[C@@H]4[C@H]3CC[C@@]21CC,-21.6% [at 35.3 µM] (inactive),–
CCCC(=O)OC(C)(C)Cc1ccccc1,-3.13% (inactive),–
Cc1cc(=O)oc2cc(O)cc(O)c12,-5.98% (inactive),–
CC(=O)OCC=C(C)C,2.14% [at 35.3 µM] (inactive),–
Cc1cccc(C)c1NC(=O)c1ccc(N)cc1,8.72% [at 35.3 µM] (inactive),–
Cc1c(C)c2c(c(C)c1OC(=O)c1cccnc1)CC[C@@](C)(CCC[C@H](C)CCC[C@H](C)CCCC(C)C)O2,0.0361% [at 35.3 µM] (inactive),–
COCCOc1cc2cc(C(=O)NC3CCN(C(C)C)CC3)n(CC(=O)Nc3ccc(Cl)cn3)c2cn1,0.587% (inactive),–
CCCCOC(=O)CO,1.72% (inactive),–
CCCCCCCCCCC[C@@H](C[C@@H]1OC(=O)[C@H]1CCCCCC)OC(=O)[C@H](CC(C)C)NC=O,-14% [at 35.3 µM] (inactive),–
O=c1[nH]c(=O)n([C@H]2C[C@H](O)[C@@H](CO)O2)cc1F,-0.369% [at 35.3 µM] (inactive),–
CCC(C)[O-].CCC(C)[O-].CCOC(=O)/C=C(/C)[O-].[Al+3],-4.85% (inactive),–
Sc1nc2ccccc2s1,-2.58% (inactive),–
CCOC(=O)NNc1ccc(N(CC)CC(C)O)nn1 (stereo not given),-0.544% [at 35.3 µM] (inactive),–
CCCCCCCCCCCCCCCC[N+](C)(C)CC,–,49.1 µM (active) and 23.9 µM (active)
CC[N+](CC)(CC)CCOC(=O)C(C1CCCC1)C1CCCC1,2.98% [at 35.3 µM] (inactive),–
CN(C)Cc1ccccc1O,-1.03% (inactive),–
C[C@@H](O)[C@H](N)C(=O)O,-0.0796% [at 15.8 µM] (inactive),–
O=C(O)CN(CCN(CC(=O)O)CC(=O)O)CC(=O)O,-5.14% [at 2.72 µM] (inactive),–
CCN(CC)C(=O)c1cc(S(=O)(=O)Cc2ccccc2)c(N2CCC(c3ccccc3)CC2)cc1N(CC)CCN(C)C,–,19.3 µM (active)
c1ccc(SSc2ccccc2)cc1,2.12% (inactive),–
